Among the data in ChEMBL document CHEMBL3988442, “University of Dundee, Small-Polar-MMV Screening Library” (2021) are Percent Effect values, retold here.

For some assays here: Measured potencies and affinities stand elsewhere.

Parameters in all cases: scale not given: direction of the effect not stated beside the values
Assay [1] concerns the target Protein translocase subunit SecA (Escherichia coli (strain K12)) (UniProt P10408). Briefly: Assay to Identify E. coli SecA ATPase Inhibitors. To be noted: 30 µM. The assay is classed as functional.
The target in assay [2] is T1, Ubiquitin-activating enzyme e1, putative (Leishmania donovani (strain BPK282A1)) (UniProt E9BSI1).
T1 sequence (whole entry): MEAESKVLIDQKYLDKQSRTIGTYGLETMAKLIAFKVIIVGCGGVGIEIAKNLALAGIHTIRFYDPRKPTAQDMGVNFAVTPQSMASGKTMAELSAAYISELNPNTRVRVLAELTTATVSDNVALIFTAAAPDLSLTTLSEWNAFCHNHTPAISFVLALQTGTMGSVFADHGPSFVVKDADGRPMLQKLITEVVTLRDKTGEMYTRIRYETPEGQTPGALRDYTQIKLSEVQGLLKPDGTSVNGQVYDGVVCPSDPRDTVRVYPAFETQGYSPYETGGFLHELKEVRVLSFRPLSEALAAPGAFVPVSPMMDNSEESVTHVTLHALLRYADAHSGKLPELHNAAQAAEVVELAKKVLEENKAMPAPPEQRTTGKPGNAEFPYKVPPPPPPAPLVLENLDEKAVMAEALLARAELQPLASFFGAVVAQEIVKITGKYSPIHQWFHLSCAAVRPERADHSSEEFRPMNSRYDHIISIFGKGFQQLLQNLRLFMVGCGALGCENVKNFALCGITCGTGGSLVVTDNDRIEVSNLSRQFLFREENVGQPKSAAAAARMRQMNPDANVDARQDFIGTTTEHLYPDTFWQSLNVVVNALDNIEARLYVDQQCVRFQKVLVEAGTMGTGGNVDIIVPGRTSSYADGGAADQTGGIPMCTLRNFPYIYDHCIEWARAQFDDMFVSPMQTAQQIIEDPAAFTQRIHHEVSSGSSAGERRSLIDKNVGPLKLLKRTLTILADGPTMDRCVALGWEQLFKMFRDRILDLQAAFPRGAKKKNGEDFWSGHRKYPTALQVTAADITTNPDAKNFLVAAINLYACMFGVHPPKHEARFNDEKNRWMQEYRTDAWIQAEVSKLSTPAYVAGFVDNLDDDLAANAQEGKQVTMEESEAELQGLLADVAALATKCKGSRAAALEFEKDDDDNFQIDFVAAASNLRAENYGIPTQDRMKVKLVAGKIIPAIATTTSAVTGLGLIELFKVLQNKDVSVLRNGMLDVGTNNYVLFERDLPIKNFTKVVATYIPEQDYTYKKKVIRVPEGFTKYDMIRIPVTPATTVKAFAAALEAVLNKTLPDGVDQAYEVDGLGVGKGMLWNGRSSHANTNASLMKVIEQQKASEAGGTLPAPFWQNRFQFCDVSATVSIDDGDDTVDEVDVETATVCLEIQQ
Briefly: Leishmania donovani Ubiquitin Activating Enzyme (LdE1). The class given is functional. To be noted: 30 µM.

Assay [3] deals with Sialic acid-binding Ig-like lectin 9 (Homo sapiens) (UniProt Q9Y336). The assay is described as follows: Hs-Siglec9 ALPHAscreen SOP 20170721. To be noted: 10 µM. (In Alpha technology, singlet oxygen from a donor bead excites a nearby acceptor bead.)
Sialic acid-binding Ig-like lectin 9 (Homo sapiens), sequence (Q9Y336 whole entry): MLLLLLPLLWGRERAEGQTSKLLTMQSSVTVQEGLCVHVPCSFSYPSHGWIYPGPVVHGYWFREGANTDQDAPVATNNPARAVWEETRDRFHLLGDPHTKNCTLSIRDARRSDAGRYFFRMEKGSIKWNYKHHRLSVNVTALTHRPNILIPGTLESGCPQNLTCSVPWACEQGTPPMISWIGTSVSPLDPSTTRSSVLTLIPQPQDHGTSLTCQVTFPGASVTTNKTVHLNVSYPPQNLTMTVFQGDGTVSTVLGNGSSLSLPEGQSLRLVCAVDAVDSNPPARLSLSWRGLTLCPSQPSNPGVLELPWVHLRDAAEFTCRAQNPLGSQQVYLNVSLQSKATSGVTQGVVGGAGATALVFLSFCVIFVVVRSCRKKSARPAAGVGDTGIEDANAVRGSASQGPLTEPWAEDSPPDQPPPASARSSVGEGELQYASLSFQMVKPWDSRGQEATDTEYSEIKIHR
The test system of the next assay is Trypanosoma cruzi. Briefly: Trypanosoma cruzi phosphomannomutase and mannose-1-phosphate guanylyltransferase assay. The class given is functional. The conditions noted are these: 10 µM.
Assay [4] has as its target T2, Arginase-2, mitochondrial (Homo sapiens) (UniProt P78540).
T2 sequence (whole entry): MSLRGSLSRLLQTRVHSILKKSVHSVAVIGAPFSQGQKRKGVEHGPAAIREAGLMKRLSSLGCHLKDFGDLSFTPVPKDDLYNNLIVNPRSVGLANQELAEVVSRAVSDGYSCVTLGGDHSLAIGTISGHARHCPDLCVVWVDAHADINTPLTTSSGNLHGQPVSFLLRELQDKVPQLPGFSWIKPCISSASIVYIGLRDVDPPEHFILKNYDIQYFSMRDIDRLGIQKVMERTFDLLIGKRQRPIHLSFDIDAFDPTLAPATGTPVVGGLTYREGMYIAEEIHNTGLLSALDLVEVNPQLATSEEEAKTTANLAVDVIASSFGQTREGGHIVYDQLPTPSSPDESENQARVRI
The assay is described as follows: in vitro enzyme assay to detect the production of urea directly proportional to the activity of Arginase II. Note: in the data most compounds retested in dose-response had high values. The class given is functional. The conditions noted are these: 33.3 µM.

For assay [5], the target named is T3, Proteasome subunit beta (Trypanosoma cruzi) (UniProt O96673).
T3 sequence (whole entry): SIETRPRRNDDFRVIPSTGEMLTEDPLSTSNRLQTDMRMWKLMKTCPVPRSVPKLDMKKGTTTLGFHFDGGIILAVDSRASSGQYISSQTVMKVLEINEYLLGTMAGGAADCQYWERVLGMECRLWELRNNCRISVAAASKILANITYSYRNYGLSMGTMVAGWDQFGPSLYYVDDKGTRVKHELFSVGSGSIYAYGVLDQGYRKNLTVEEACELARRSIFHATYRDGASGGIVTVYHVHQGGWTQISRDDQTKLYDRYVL
Briefly: Trypanosoma cruzi proteasome chymotrypsin-like activity (TcProtChymo) assay. Note: in the data most compounds retested in dose-response had high values. The conditions noted are these: 9.37 µM. The class given is functional.

The species entered for a further assay is Homo sapiens. The assay is described as follows: To identify inhibition of the IFN signalling (Jak-Stat) pathway via expression of an eGFP reporter gene under the control of an IFN-stimulated response element (ISRE) containing MxA promoter. The class given is functional. To be noted: 30 µM. On the technique in general: Reporter assays use an easily measured gene product as a stand-in for the process of interest.

The target in assay [6] is T4, Tyrosyl-tRNA synthetase, putative (Trypanosoma cruzi (strain CL Brener)) (UniProt Q4DSP6).
T4 sequence (whole entry): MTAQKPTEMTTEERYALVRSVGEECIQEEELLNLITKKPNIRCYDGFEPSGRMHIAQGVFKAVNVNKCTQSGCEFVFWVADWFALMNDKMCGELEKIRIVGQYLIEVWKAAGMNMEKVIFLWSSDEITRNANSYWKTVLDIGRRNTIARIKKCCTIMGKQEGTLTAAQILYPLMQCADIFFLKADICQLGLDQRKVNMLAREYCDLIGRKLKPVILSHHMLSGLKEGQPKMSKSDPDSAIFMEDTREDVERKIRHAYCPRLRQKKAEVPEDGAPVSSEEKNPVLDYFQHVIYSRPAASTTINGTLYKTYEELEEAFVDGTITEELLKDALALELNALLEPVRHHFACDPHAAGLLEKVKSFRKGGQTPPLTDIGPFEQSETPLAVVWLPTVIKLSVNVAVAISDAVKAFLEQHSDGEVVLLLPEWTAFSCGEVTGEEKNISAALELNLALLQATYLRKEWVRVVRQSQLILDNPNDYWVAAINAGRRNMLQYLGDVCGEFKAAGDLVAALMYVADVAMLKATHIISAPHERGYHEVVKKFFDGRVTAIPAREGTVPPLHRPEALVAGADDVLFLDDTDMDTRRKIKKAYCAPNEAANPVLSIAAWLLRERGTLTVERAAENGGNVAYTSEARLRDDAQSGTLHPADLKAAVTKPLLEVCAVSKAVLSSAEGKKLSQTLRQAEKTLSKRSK
The assay is described as follows: Trypanosoma cruzi tyrosyl tRNA synthetase (TcYRS) _High Tyrosine SOP. Note: in the data most compounds retested in dose-response had high values. The class given is functional. The conditions noted are these: 30 µM.

Assay [7] deals with T4, Tyrosyl-tRNA synthetase, putative (Trypanosoma cruzi (strain CL Brener)). The assay is described as follows: Trypanosoma cruzi tyrosyl tRNA synthetase (TcYRS) SOP. The assay is classed as functional. To be noted: 30 µM.
The target in assay [8] is Chromo domain-containing protein 1 (Saccharomyces cerevisiae (strain ATCC 204508 / S288c) (Baker's yeast)) (UniProt P32657). The assay is described as follows: ScCHD-1 Enzyme Inhibition Assay. Note: in the data most compounds retested in dose-response had high values. The assay is classed as functional. The conditions noted are these: 30 µM.
Chromo domain-containing protein 1 (Saccharomyces cerevisiae (strain ATCC 204508 / S288c) (Baker's yeast)), sequence (P32657 whole entry, the tested form may be a part): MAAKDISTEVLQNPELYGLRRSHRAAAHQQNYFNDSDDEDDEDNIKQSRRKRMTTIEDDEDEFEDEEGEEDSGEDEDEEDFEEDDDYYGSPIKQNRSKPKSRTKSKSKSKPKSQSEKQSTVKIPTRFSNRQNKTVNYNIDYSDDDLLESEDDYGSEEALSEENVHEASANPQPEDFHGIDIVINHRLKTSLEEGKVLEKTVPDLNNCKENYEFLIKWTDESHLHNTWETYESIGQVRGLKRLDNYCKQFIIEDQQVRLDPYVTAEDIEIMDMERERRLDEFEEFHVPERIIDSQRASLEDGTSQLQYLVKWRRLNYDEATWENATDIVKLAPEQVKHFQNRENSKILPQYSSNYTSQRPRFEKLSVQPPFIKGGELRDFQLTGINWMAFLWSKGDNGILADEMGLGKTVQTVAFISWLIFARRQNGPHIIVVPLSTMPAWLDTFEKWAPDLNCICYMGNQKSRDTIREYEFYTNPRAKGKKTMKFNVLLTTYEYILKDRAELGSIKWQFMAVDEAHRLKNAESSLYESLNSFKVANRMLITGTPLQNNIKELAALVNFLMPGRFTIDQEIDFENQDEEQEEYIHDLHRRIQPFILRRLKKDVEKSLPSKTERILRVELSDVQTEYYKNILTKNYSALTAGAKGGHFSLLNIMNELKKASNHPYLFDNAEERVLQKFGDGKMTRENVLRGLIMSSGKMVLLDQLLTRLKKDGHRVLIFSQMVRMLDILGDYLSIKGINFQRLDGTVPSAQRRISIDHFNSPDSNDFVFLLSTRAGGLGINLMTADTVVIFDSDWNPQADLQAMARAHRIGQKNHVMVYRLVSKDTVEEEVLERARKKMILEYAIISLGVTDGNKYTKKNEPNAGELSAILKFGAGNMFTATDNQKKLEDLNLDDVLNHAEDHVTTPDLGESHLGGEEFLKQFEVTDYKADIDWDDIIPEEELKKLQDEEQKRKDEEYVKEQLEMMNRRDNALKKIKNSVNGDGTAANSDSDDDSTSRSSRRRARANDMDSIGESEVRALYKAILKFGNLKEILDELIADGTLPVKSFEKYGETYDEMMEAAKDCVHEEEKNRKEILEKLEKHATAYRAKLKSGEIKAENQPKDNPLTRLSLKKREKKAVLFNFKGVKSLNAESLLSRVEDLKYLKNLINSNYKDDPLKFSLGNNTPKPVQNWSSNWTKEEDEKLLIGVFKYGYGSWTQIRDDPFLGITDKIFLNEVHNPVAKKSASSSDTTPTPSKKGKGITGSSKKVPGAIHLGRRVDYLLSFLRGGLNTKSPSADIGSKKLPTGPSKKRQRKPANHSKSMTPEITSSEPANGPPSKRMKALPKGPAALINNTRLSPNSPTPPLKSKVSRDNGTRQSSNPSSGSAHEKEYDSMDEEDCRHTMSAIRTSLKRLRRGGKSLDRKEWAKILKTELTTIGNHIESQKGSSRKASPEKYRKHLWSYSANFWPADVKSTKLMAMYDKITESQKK

Protein translocase subunit SecA (Escherichia coli (strain K12)), sequence (P10408 whole entry): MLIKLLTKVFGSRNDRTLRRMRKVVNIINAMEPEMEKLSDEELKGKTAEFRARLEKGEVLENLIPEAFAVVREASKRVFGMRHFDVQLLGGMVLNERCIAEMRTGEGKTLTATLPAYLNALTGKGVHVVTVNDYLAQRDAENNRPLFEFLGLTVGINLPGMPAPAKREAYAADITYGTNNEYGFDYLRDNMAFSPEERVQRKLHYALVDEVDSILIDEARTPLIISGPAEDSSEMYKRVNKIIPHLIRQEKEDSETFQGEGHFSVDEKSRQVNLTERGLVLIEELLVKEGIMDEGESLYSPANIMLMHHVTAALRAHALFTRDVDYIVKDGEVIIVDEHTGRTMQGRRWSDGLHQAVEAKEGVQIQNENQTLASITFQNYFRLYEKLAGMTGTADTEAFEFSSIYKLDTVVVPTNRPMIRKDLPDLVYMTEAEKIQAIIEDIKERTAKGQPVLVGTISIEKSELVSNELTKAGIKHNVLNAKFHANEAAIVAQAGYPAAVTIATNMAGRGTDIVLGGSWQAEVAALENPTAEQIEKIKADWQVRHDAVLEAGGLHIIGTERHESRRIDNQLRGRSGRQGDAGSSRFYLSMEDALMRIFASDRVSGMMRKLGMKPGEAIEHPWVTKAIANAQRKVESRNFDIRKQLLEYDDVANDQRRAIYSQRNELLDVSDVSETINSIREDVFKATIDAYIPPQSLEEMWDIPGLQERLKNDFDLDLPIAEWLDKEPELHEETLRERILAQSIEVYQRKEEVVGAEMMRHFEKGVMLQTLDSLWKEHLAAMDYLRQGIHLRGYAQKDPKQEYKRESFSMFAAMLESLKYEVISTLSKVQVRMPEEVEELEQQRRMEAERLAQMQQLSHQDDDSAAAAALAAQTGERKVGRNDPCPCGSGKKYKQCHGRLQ

Turning to `COc1ncc(C2(O)CCN(Cc3cccs3)CC2)c(OC)n1`, the Percent Effect is -5.49% in [1]; 22.7% in assay [2]; -1.28% in assay [3]; 2.76% in the assay with Trypanosoma cruzi; -3.54% in assay [4]; 11.2% in [5]. Besides, the Percent Effect in the assay filed under Homo sapiens was 4.21%; in assay [6], 8.47%; in assay [7], 20%; in assay [8], -25.5%.
With `CC(C)CN1C[C@@H]2CN(C(=O)[C@H]3CCCO3)C[C@@H]2C1=O`, the Percent Effect in assay [1] is -2.4%; in assay [2], 16.9%; in assay [3], -1.93%; in the assay on Trypanosoma cruzi it was -7.13%; in assay [4] it was 3.65%; in [5] it was 5.06%. Besides, the Percent Effect in the assay filed under Homo sapiens is 7.85%; in assay [6], -5.8%; in assay [7] it was 12.5%; in [8], -5.7%.
As for `Fc1ccccc1Cc1noc(CN2CCCC(CN3CCCC3)C2)n1` (stereo not given), the Percent Effect in [1] was -7.22%; in [2], -2.7%; in assay [3] it was 4.23%; in the assay on Trypanosoma cruzi, 7.86%; in [4] it was -2.45%; in assay [5], 3.08%. For the same compound, the Percent Effect is -6.53% in the assay filed under Homo sapiens, 6.92% in assay [6], 12.2% in assay [7] and -3.21% in [8].
As for `CC(C)c1nnc2n1CCN(C(=O)c1ccnc(N(C)C)c1)C2`, the Percent Effect in [1] is -5.81%; in assay [2], 10.7%; in [3], 7.33%; with Trypanosoma cruzi, 0%; in assay [4] it was -5.76%; in assay [5], 16.9%. The Percent Effect in the assay filed under Homo sapiens was -3.26%; in assay [6], 3.68%; in assay [7], 10.3%; in assay [8], -12.4%.
Take `Cc1cnn(CC2CCCCN2CCCS(N)(=O)=O)c1` (stereo not given): the Percent Effect in assay [1] is -1.01%; in assay [2] it was 21.3%; in assay [3], -1.72%; in the assay with Trypanosoma cruzi, -2.01%; in [4], 3.55%; in assay [5] it was 11.3%. In addition, the Percent Effect is 8.53% in the assay filed under Homo sapiens, 5.79% in assay [6], -2.56% in [7] and -12.4% in assay [8].
In the case of `COCCN1CCN(Cc2cccc(C(=O)N(C)C)c2)CC1C` (stereo not given), the Percent Effect was -1.22% in assay [1]; 18.7% in assay [2]; -4.75% in [3]; -1.61% in the assay on Trypanosoma cruzi; 2.66% in assay [4]; 7.72% in assay [5]. Moreover, the Percent Effect in the assay listed under Homo sapiens was 6.69%; in assay [6] it was 3.68%; in [7] it was 7.69%; in assay [8], -8.7%.
As for `Cc1cc(-c2ccc(C(=O)O)cc2)nc(C2CCCN(C(C)C)C2)n1` (stereo not given), the Percent Effect in assay [1] was -0.51%; in assay [2], 12%; in [3], 1.15%; in the assay on Trypanosoma cruzi, 1.77%; in [4], 0.885%; in assay [5], 6.08%. The Percent Effect was 4.86% in the assay listed under Homo sapiens, 6.35% in [6], 17.5% in assay [7] and -24.7% in assay [8].
With `CC(Nc1cccc(CN2CCOC2=O)c1)C(=O)NC(N)=O` (stereo not given), the Percent Effect was -7.02% in [1]; 15.4% in assay [2]; -17.4% in [3]; 13.1% in the assay on Trypanosoma cruzi; -4.1% in assay [4]; 7.76% in assay [5]. Moreover, the Percent Effect in the assay filed under Homo sapiens is 15.9%; in assay [6], 8.13%; in assay [7] it was 18.1%; in assay [8], 17.9%.
For `CCOc1ncccc1CNC(=O)Nc1ccc(N(C)C)nc1`, the Percent Effect was -5.71% in assay [1]; 2.6% in assay [2]; -6.42% in assay [3]; -9.89% in the assay with Trypanosoma cruzi; -2.66% in assay [4]; 15.3% in assay [5]. Besides, the Percent Effect in the assay filed under Homo sapiens is 13.9%; in assay [6] it was 0.98%; in assay [7], 4.71%; in assay [8] it was -9.6%.
As for `O=C(CCN1CCCN(c2nccs2)CC1)Nc1ccccc1`, the Percent Effect in [1] was -2.89%; in assay [2], 10.7%; in assay [3] it was -7.96%; with Trypanosoma cruzi, -4.82%; in [4], -5.76%; in assay [5] it was 13.2%. The Percent Effect in the assay filed under Homo sapiens was 17.4%; in assay [6], -0.526%; in [7], -5.13%; in assay [8], -12%.
For the compound `COc1ncc(C2(O)CCN(Cc3ccccc3O)CC2)c(OC)n1`, the Percent Effect in [1] was -3.88%; in assay [2], 22.7%; in [3], 0.188%; in the assay with Trypanosoma cruzi, 1.58%; in assay [4], -3.1%; in assay [5] it was 13.6%. The Percent Effect in the assay filed under Homo sapiens is -5.87%; in [6] it was 6.35%; in assay [7], 20%; in assay [8], -23.4%.
For the compound `Cn1ccc(CN2CCCC2c2ccc3c(c2)OCCCO3)cc1=O` (stereo not given), the Percent Effect in assay [1] was -1.37%; in [2], 7.69%; in [3], -4.76%; in the assay with Trypanosoma cruzi, 1.78%; in assay [4] it was 6.56%; in assay [5], 18.2%. In addition, the Percent Effect is 22% in the assay listed under Homo sapiens, 9.09% in assay [6], 20.5% in assay [7] and -1.67% in [8].
On to `CCOc1ccc2[nH]c(=O)c(CN3CCC(O)CC3)cc2c1`, for which the Percent Effect in assay [1] was -8.45%; in assay [2], 5.41%; in [3], 3.7%; with Trypanosoma cruzi, 3.4%; in [4], -1.75%; in assay [5], 3.77%. The Percent Effect in the assay filed under Homo sapiens is -4.92%; in [6], 9.04%; in [7], 21.9%; in assay [8] it was -0.516%.
Consider `COc1cc(S(=O)(=O)N2CCCc3ccccc32)cc(C(=O)O)c1OC`, for which the Percent Effect in assay [1] was -5.67%; in assay [2], 0%; in assay [3] it was 10.6%; in the assay with Trypanosoma cruzi, -0.201%; in assay [4] it was -3.99%; in [5] it was 7.38%. Also, the Percent Effect in the assay listed under Homo sapiens was 9.13%; in assay [6], 0.526%; in [7], 7.69%; in assay [8], -5.31%.
